According to PubChem BioAssay (NCI):
This is part of a sample that, as a whole, favours compounds with a hit. Of some 79,000 tested, about 15% had one in any assay. Calls of active or inactive are those of the source. Rule as the data show it: active = growth inhibition above about 70%; inactive = the rest.

Key:
[1] = NCI Yeast Anticancer Drug Screen. Data for the rad52 strain (AID 147);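 also: 0% = growth of vehicle-treated control cultures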; conditions: S. cerevisiae rad52 mutant growth inhibition, active compounds read high
Summary of the method: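 Inhibition of yeast growth, referenced to vehicle controls, was the measured output for a strain with defective DNA damage repair.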

[2] = NCI Yeast Anticancer Drug Screen. Data for the wt1 strain (AID 149);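 also: 0% = growth of vehicle-treated wt1 cultures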; conditions: S. cerevisiae wt1 strain (SPY 50644) growth inhibition, active compounds read high
Summary of the method: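 Measured: growth of wt1 yeast under compound versus vehicle treatment, reported as inhibition.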

[3] = NCI Yeast Anticancer Drug Screen. Data for the rad50EPP+ strain (AID 151);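 also: 0% = growth of vehicle-treated control cultures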; conditions: S. cerevisiae rad50 mutant strain, active compounds read high
Summary of the method: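 Genetically defined yeast (rad50EPP+, DNA damage repair alteration) is grown with compound, and inhibition of growth is expressed relative to vehicle-treated controls.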

[4] = NCI Yeast Anticancer Drug Screen. Data for the mgt1 strain (AID 153); conditions: S. cerevisiae mgt1 mutant growth inhibition, active compounds read high
Summary of the method: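 In the mgt1 strain, test compounds were added and growth inhibition was determined relative to vehicle-treated controls.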

[5] = NCI Yeast Anticancer Drug Screen. Data for the rad50 strain (AID 155);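 also: 0% = growth of vehicle-only cultures of the same strain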; conditions: S. cerevisiae rad50 strain growth inhibition, active compounds read high
Summary of the method: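 Growth of the mutant yeast was measured after compound exposure and referenced to vehicle-treated cultures.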

[6] = NCI Yeast Anticancer Drug Screen. Data for the mec2-1 strain (AID 157); conditions: S. cerevisiae mec2-1 strain, active compounds read high
Summary of the method: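 Each compound was tested on mec2-1 yeast, a strain altered in DNA damage repair or cell cycle control. Growth inhibition is reported relative to vehicle.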

[7] = NCI Yeast Anticancer Drug Screen. Data for the sgs1 mgt1 strain (AID 161);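 also: 0% = growth of cultures given vehicle only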; conditions: S. cerevisiae sgs1 mgt1 strain, active compounds read high
Summary of the method: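 Inhibition of yeast growth, normalised to vehicle-treated controls, is reported for a strain bearing genetic alterations in DNA damage repair.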

[8] = NCI Yeast Anticancer Drug Screen. Data for the CLN2oe strain (AID 163);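 also: 0% = growth of vehicle-only control cultures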; conditions: S. cerevisiae CLN2oe strain, active compounds read high
Summary of the method: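 First, the altered yeast strain was treated with each compound; second, its growth was measured; finally, inhibition was derived by comparison with vehicle controls.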

[9] = NCI Yeast Anticancer Drug Screen. Data for the cln2 rad14 strain (AID 165);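 also: 0% = growth equal to vehicle treated cultures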; conditions: S. cerevisiae cln2 rad14 strain, active compounds read high
Summary of the method: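 Test compounds were added to cln2 rad14 yeast cultures; inhibition of growth was then determined by comparison with vehicle treatment.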

[10] = NCI Yeast Anticancer Drug Screen. Data for the bub3 strain (AID 167); conditions: S. cerevisiae bub3 mutant strain, active compounds read high
Summary of the method: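 Whole-cell yeast assay. The mutant strain was incubated with compounds, and growth inhibition was determined by comparison with vehicle-treated cells.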

[11] = NCI Yeast Anticancer Drug Screen. Data for the wt2 strain (AID 169);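 also: 0% = growth of vehicle-treated yeast cultures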; conditions: S. cerevisiae wt2 strain growth inhibition, active compounds read high
Summary of the method: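 The panel's yeast strains carry defined changes in DNA repair or cell cycle genes. Each strain is grown with compound, and growth loss is scored relative to vehicle.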

[12] = NCI Yeast Anticancer Drug Screen. Data for the mlh1 strain (AID 171);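 also: 0% = growth of vehicle-treated control cultures of the same strain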; conditions: S. cerevisiae mlh1 strain growth inhibition, active compounds read high
Summary of the method: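 Inhibition values reflect reduced yeast growth in the presence of compound, referenced to vehicle controls, using a strain chosen for its alteration in DNA repair or cell cycle control.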

[13] = NCI Yeast Anticancer Drug Screen. Data for the sgs1 strain (AID 173);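 also: 0% = growth of vehicle-only control cultures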; conditions: S. cerevisiae sgs1 mutant, active compounds read high
Summary of the method: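 Vehicle-treated cultures served as reference for growth inhibition of a yeast strain altered in DNA damage repair or cell cycle control after compound exposure.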

[14] = NCI Yeast Anticancer Drug Screen. Data for the mlh1 rad18 strain (AID 175); conditions: S. cerevisiae mlh1 rad18 strain growth inhibition, active compounds read high
Summary of the method: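 Inhibition values reflect reduced growth of mutant yeast versus vehicle-treated controls following compound exposure; the mutations affect DNA damage repair.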

[15] = NCI Yeast Anticancer Drug Screen. Data for the rad18 strain (AID 177); conditions: S. cerevisiae rad18 mutant growth inhibition, active compounds read high
Summary of the method: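 Steps: expose repair-mutant yeast to compound; measure growth; express as inhibition relative to vehicle control.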

[16] = at 5.0 µM (retest, dose inferred, filed as 0.5)
[17] = at 50.0 µM (retest, dose inferred, filed as 5.0)

Measured: growth inhibition

CCC1(OC(=O)CN)C(=O)OCc2c1cc1n(c2=O)Cc2cc3ccccc3nc2-1 (stereo not drawn)
inactive: [2]; at 1.2 µM -1% | [2]; at 3.7 µM 4% | [2]; at 11.0 µM 51% | [3]; at 1.2 µM 45% | [3]; at 3.7 µM 67% | [4]; at 1.2 µM 20% | [4]; at 3.7 µM 25% | [4]; at 11.0 µM 50% | [6]; at 1.2 µM 19% | [7]; [16] 62% | [8]; at 1.2 µM 37% | [8]; at 3.7 µM 37% | [8]; at 11.0 µM 62% | [9]; [16] 49% | [10]; at 1.2 µM 9% | [10]; at 3.7 µM 13% | [10]; [16] 8% | [10]; at 11.0 µM 44% | [11]; at 1.2 µM 0% | [11]; at 3.7 µM 4% | [11]; at 11.0 µM 67% | [12]; at 1.2 µM 3% | [12]; at 3.7 µM 15% | [13]; at 1.2 µM 8% | [13]; at 3.7 µM 38% | [14]; [16] 42% | [14]; [17] -13% | [15]; at 1.2 µM 31% | [15]; at 3.7 µM 33% | [15]; at 11.0 µM 58%
active: [1]; at 1.2 µM 93% | [1]; at 3.7 µM 95% | [1]; at 11.0 µM 96% | [1]; at 33.0 µM 97% | [1]; at 100.0 µM 97% | [2]; at 33.0 µM 88% | [2]; at 100.0 µM 94% | [3]; at 11.0 µM 85% | [3]; at 33.0 µM 92% | [3]; at 100.0 µM 93% | [4]; at 33.0 µM 80% | [4]; at 100.0 µM 91% | [5]; at 1.2 µM 94% | [5]; at 3.7 µM 96% | [5]; [16] 97% | [5]; at 11.0 µM 97% | [5]; at 33.0 µM 97% | [5]; [17] 97% | [5]; at 50.0 µM 98% | [5]; at 100.0 µM 97% | [6]; at 3.7 µM 82% | [6]; [16] 84% | [6]; at 11.0 µM 96% | [6]; at 33.0 µM 97% | [6]; [17] 95% | [6]; at 50.0 µM 99% | [6]; at 100.0 µM 98% | [7]; [17] 96% | [7]; at 50.0 µM 94% | [8]; at 33.0 µM 80% | [8]; at 100.0 µM 88% | [9]; [17] 92% | [9]; at 50.0 µM 89.2% | [10]; at 33.0 µM 79% | [10]; [17] 94% | [10]; at 50.0 µM 96.9% | [10]; at 100.0 µM 92% | [11]; at 33.0 µM 90% | [11]; at 100.0 µM 95% | [12]; at 11.0 µM 70% | [12]; at 33.0 µM 93% | [12]; at 100.0 µM 96% | [13]; at 11.0 µM 85% | [13]; at 33.0 µM 94% | [13]; at 100.0 µM 95% | [14]; at 50.0 µM 97.3% | [15]; at 33.0 µM 80% | [15]; at 100.0 µM 89%
